Assay outcomes deposited in PubChem BioAssay by several laboratories.
TLR9-MyD88 block: TLR9-MyD88 interaction inhibition; AID 504734; hit rate 0.21% among 340,000; inhibition, % at 4.98 µM; CHO BLA complementation TLR9-MyD88, CCF4 FRET ratio; Q9NR96+Q99836;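 active = inhibition above the mean over all tested compounds plus 3 SD, cut at about 21% in these data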;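 note: 0% = DMSO only wells and 100% = clavulanate BLA inhibitor control wells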
NOD2-RIPK2 inh: NOD2-RIPK2 protein interaction inhibition; inhibition, % at 4.98 µM; O43353; hit rate 0.38% among 360,000; CHO BLA complementation NOD2-RIPK2, CCF4 ratio; in the data active = inhibition above about 21%;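 note: 0% = vehicle only and 100% = reference blocker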
Beta2AR agonist: human beta-2 adrenergic receptor agonism by FAP | AID 504454 | response, % (no concentration beside the values) | hit rate 0.43% among 340,000 | Am2.2-beta2AR cells, FAP receptor internalization, flow cytometry | P07550;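 active = response above a set limit, near 3 SD of response in nonfluorescent compounds, cut at about 42% in these data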
ABHD5 PLIN5 PPI: inhibitors of human ABHD5-perilipin-5 interaction; Q00G26+Q8WTS1; Split G. princeps luciferase complementation, luminescence, 4 h; inhibition, % at 4 µM; hit rate 0.78% among 360,000;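 active = inhibition above the mean inhibition across every tested compound plus 3 SD, cut at about 22% in these data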;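 note: 0% = DMSO only wells and the 100% control is not disclosed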
TLR4 MyD88 comp: blocks binding of human TLR4 to MyD88; O00206+Q99836; HeLa CL3-4 TLR4/MyD88 BLA complementation, FRET ratio; hit rate 0.18% among 200,000; inhibition, % at 8.4 µM; AID 861; in the data active = inhibition above about 25%;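 note: 0% = vehicle and 100% = reference inhibitor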
Granule exo inh: blocks lytic granule exocytosis; inhibition, % at 10 µM; TALL-104 LAMP-1 surface exposure, flow cytometry; cells stimulated with thapsigargin and PMA; hit rate 0.66% among 360,000;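 active = inhibition above about 55%, limit read from the data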
Granule exo CP1: blocks lytic granule exocytosis | TALL-104 cells, LAMP-1 externalization, flow cytometry; stimulated with PMA plus thapsigargin | hit rate 11% among 1,500 | shares compounds with Granule exo inh | inhibition, % at 10 µM; in the data active = inhibition above about 60%;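 note: 0% = stimulated vehicle wells and 100% = unstimulated wells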
Starred values were filed as active, the others as inactive; . = no result shown. An excerpt weighted towards active compounds, which were near 2% of everything screened.

SMILES	TLR9-MyD88 block	NOD2-RIPK2 inh	Beta2AR agonist	ABHD5 PLIN5 PPI	TLR4 MyD88 comp	Granule exo inh	Granule exo CP1
CCOC(=O)c1nnc(-c2ccccc2)nc1Sc1ccccc1Cl	-6	0	10	1	6	102*	76*
CC1COCC(C)N1C1=C(Cl)C(=O)c2ccccc2C1=O (configuration not stated)	-6	-9	81*	-49	.	91*	60*
CCC1Cc2[nH][nH]c(=O)c2C(CC)O1 (configuration not stated)	.	-5	.	-8	.	-3	.
O=C(CC1Nc2cccc3cccc(c23)NC1=O)Nc1ccc(F)cc1 (configuration not stated)	-6	-6	-7	2	2	0	.
Cc1ccc(-c2nc(=O)[nH]c3ccccc23)cc1	-4	1	15	-8	.	2	.
COCCn1c(SCCOc2ccccc2)nc2ccccc2c1=O	1	6	-7	4	7	67*	14
CCOC(=O)C1(CCOc2ccccc2)CCN(Cc2ccc(OC)cc2)CC1	-8	-7	3	1	.	80*	-3
COC(=O)c1c(NC(=O)c2ccccc2OC)sc(C(=O)N2CCOCC2)c1C	8	-5	-9	-3	.	68*	-3
O=C(/C=C/c1ccc([N+](=O)[O-])cc1)c1cccs1	-8	7	6	15	.	0	.
Cc1ccc(C(=O)NCCc2ccc(S(=O)(=O)N3CCCC3)cc2)cc1	1	-2	0	-3	9	64*	-4
CCOC(=O)C1(CCOc2ccccc2)CCN(CCCn2cccn2)CC1	3	-7	3	0	-3	59*	-4
Nc1ccn([C@@H]2O[C@H](C(=O)NCC(F)(F)F)[C@@H](O)[C@H]2O)c(=O)n1	.	-5	.	0	.	-3	.
CCOC(=O)c1c(-c2ccccc2)csc1NC(=O)c1cccc(N2C(=O)CCC2=O)c1	-8	-4	10	-7	-8	86*	0
C#CCNC(=O)C1=C[C@@H](c2coc3ccccc3c2=O)C[C@@H](OCc2ccc(CO)cc2)O1	-3	-3	-13	3	14	88*	-5
O=C(OCc1nc2ccccc2s1)c1ccc(Br)o1	-1	-3	2	-1	-8	1	.
CCN1C(=O)/C(=C/c2ccc(C)s2)NC1=S	-2	-9	-2	-3	-4	7	.
CCCCNC(=S)NCC(c1ccccc1)c1c[nH]c2ccccc12 (configuration not stated)	6	12	6	-15	.	2	.
CCOC(=O)c1c(CSc2ccc(CC)cc2)oc2ccc(O)c(CN(C)C)c12	-3	12	16	21	.	80*	43
O=C1CC/C=C\C[C@@H](CC(=O)N(CCO)Cc2ccccc2)C(=O)N[C@H](Cc2ccccc2)CO1	9	-4	-12	0	.	81*	-15
CN(C(=O)c1cc2c(=O)n3ccccc3nc2n1C)C1CCCCC1	-15	1	3	3	.	-3	.
Cc1c(C(=O)N(C)C2CCCCC2)sc2ncnc(N3CCN(c4ccccc4F)CC3)c12	-6	-11	5	4	.	85*	-14
CCCN(C(=O)CSc1ncccn1)C1CCS(=O)(=O)C1 (configuration not stated)	4	-4	15	-3	.	0	.
COc1ccc(N(CC(=O)Nc2cc(C)on2)S(=O)(=O)c2cc(C)ccc2C)cc1	-4	-4	3	-1	15	57*	-5
CC(=O)Nc1ccc(CN(C)c2c(C)nc3ccc(C(=O)NC4CCN(Cc5ccccc5)CC4)cn23)cc1	.	0	.	0	.	-12	.
Cc1ccc2nc(-c3ccc(NC(=S)NCCC(C)C)cc3)sc2c1	-1	-1	5	-1	-2	-2	.
SMILES	TLR9-MyD88 block	NOD2-RIPK2 inh	Beta2AR agonist	ABHD5 PLIN5 PPI	TLR4 MyD88 comp	Granule exo inh	Granule exo CP1
COc1cc2c(cc1OC)CN(c1ccc([N+](=O)[O-])cc1Cl)CC2	9	1	-4	14	2	70*	-8
CCCNC(=O)C1(C)CCN(Cc2ccc(-c3ccccc3)o2)C1 (configuration not stated)	.	3	.	17	.	4	.
COc1ccccc1CNC(=O)c1sccc1-c1ccccc1	-10	-4	1	1	.	66*	-13
CCOC(=O)C1=C(C)N=C2c3ccccc3C(=O)C2C1c1ccc(Cl)cc1 (configuration not stated)	-7	-14	7	3	-12	13	.
Cn1c(NCC(O)c2ccccc2)nc2c1c(=O)n(Cc1ccc(Cl)c(Cl)c1)c(=O)n2C (configuration not stated)	-4	4	-14	-1	4	92*	14
O=C(CSc1nc(-c2ccccc2)cc(C(F)(F)F)n1)N1CCOCC1	-9	-10	-12	-7	-35	2	.
Cn1c(-c2ccc([N+](=O)[O-])cc2)nc2ccccc21	-3	0	5	-13	6	3	.
CCC(=O)N1CCN(c2ccc(NC(=O)c3ccc([N+](=O)[O-])o3)cc2Cl)CC1	7	20	24	-1	6	-2	.
CN(C(=O)c1cccc(NC(=O)Cc2cccc(NC(=O)C3CCN(C(=O)C4CC4)CC3)c2)c1)C1CC1	-4	-6	1	-2	.	-1	.
COc1ccc(/C=C2\SC(=S)NC2=O)cc1OS(=O)(=O)c1ccc(NC(C)=O)cc1	-1	-15	15	9	-21	-1	.
CCOc1ccc(N(CC(=O)NCc2ccc(Cl)cc2)S(=O)(=O)c2ccccc2)cc1	-13	4	-2	1	.	77*	-5
CCOc1ccc2nc(SC3CC(=O)N(c4ccc(OC)cc4OC)C3=O)sc2c1 (configuration not stated)	-19	-3	1	-7	9	62*	15
CCN1/C(=C\C(=S)Nc2ccccc2)Sc2ccccc21	-1	3	6	-3	4	39	.
CS(=O)(=O)N(CC(=O)Nc1cccc(Cl)c1)c1ccccc1Cl	3	0	-3	1	7	85*	-1
COC(=O)Cc1c(CSc2ccccc2)oc2ccc(O)c(CN(C)C)c12	4	1	-10	2	.	58*	-2
